Data taken from PubChem BioAssay AID1159580 (chemical genetic matrix, 2015).
In all, about 5,500 compounds went through this assay and about 2,000 (36%) were called active. Not shown: some 18% with an inconclusive outcome. No stated cut-off is given here; in the data, active means normalized growth mostly below about 0.91 (no sharp cut-off); inconclusive means no clear call, values can overlap the other calls; inactive means mostly above about 0.92. The list shows a part of the results.

Assay: chemical genetic growth profiling, strain panel (AID 1159580);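 further: tested at 20 µM; growth read once vehicle control cultures reached saturation at 30 °C; 1 = growth at the plate median or of vehicle wells; lower values mean less growth of the strain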
Conditions: growth OD
[1] = S. cerevisiae deletion strains, locus YDL101C, strain DUN1, hits give low values
[2] = S. cerevisiae deletion strains, locus YHR030C, strain SLT2, hits give low values
[3] = S. cerevisiae deletion strains, locus YAL013W, strain DEP1, hits give low values
[4] = S. cerevisiae deletion strains, locus YBR229C, strain ROT2, hits give low values
[5] = S. cerevisiae deletion strains, locus YCL061C, strain MRC1, hits give low values
[6] = S. cerevisiae deletion strains, locus YDR150W, strain NUM1, hits give low values
[7] = S. cerevisiae deletion strains, locus YEL061C, strain CIN8, hits give low values
[8] = S. cerevisiae deletion strains, locus YGR078C, strain PAC10, hits give low values
[9] = S. cerevisiae deletion strains, locus YHR087W, strain rtc3, hits give low values
[10] = S. cerevisiae deletion strains, locus YJR043C, strain POL32, hits give low values
[11] = S. cerevisiae deletion strains, locus YJR075W, strain HOC1, hits give low values
[12] = S. cerevisiae deletion strains, locus YLR039C, strain RIC1, hits give low values
[13] = S. cerevisiae deletion strains, locus YLR058C, strain SHM2 (second series), hits give low values
[14] = S. cerevisiae deletion strains, locus YLR085C, strain ARP6, hits give low values
[15] = S. cerevisiae deletion strains, locus YLR262C, strain YPT6, hits give low values
[16] = S. cerevisiae deletion strains, locus YML094W, strain GIM5, hits give low values
[17] = S. cerevisiae deletion strains, locus YMR219W, strain ESC1, hits give low values
[18] = S. cerevisiae deletion strains, locus YMR263W, strain SAP30, hits give low values
[19] = S. cerevisiae deletion strains, locus YNL153C, strain GIM3, hits give low values
[20] = S. cerevisiae deletion strains, locus YNL298W, strain CLA4 (second series), hits give low values
[21] = S. cerevisiae deletion strains, locus YNL322C, strain KRE1, hits give low values
[22] = S. cerevisiae deletion strains, locus YNR030W, strain Alg12, hits give low values
[23] = S. cerevisiae deletion strains, locus YPL055C, strain LGE1, hits give low values
[24] = S. cerevisiae deletion strains, locus YPL241C, strain CIN2, hits give low values
[25] = S. cerevisiae deletion strains, locus YPR135W, strain CTF4, hits give low values
[26] = S. cerevisiae strains, strain wild type, hits give low values

Measured: normalized growth

O=[N+]([O-])c1ccc(NCc2ccc(Cl)c(Cl)c2)nc1
inactive: S. cerevisiae deletion strains, locus YAR019C, strain CDC15, hits give low values 0.931 | S. cerevisiae deletion strains, locus YBL105C, strain PKC1, hits give low values 0.936 | S. cerevisiae deletion strains, locus YBR135W, strain CKS1, hits give low values 0.936 | S. cerevisiae deletion strains, locus YBR136W, strain MEC1, hits give low values 0.944 | S. cerevisiae deletion strains, locus YBR160W, strain CDC28, hits give low values 0.941 | S. cerevisiae deletion strains, locus YDL017W, strain CDC7, hits give low values 0.946 | S. cerevisiae deletion strains, locus YDL028C, strain MPS1, hits give low values 0.946 | [1] 0.925 | S. cerevisiae deletion strains, locus YDL108W, strain KIN28, hits give low values 0.942 | S. cerevisiae deletion strains, locus YDL132W, strain cdc53, hits give low values 0.919 | S. cerevisiae deletion strains, locus YDL214C, strain PRR2, hits give low values 0.857 | S. cerevisiae deletion strains, locus YDR052C, strain DBF4, hits give low values 0.953 | S. cerevisiae deletion strains, locus YDR054C, strain cdc34, hits give low values 0.918 | S. cerevisiae deletion strains, locus YDR226W, strain ADK1, hits give low values 0.937 | S. cerevisiae deletion strains, locus YDR477W, strain SNF1, hits give low values 0.882 | S. cerevisiae deletion strains, locus YER123W, strain YCK3, hits give low values 0.862 | S. cerevisiae deletion strains, locus YER133W, strain GLC7, hits give low values 0.842 | S. cerevisiae deletion strains, locus YFL009W, strain cdc4, hits give low values 0.923 | S. cerevisiae deletion strains, locus YFL029C, strain CAK1, hits give low values 0.931 | S. cerevisiae deletion strains, locus YFR003C, strain YPI1, hits give low values 0.944 | S. cerevisiae deletion strains, locus YFR019W, strain FAB1, hits give low values 0.907 | S. cerevisiae deletion strains, locus YFR028C, strain CDC14, hits give low values 0.917 | S. cerevisiae deletion strains, locus YGR040W, strain KSS1, hits give low values 0.884 | S. cerevisiae deletion strains, locus YGR052W, strain FMP48, hits give low values 0.861 | S. cerevisiae deletion strains, locus YGR092W, strain DBF2, hits give low values 0.852 | S. cerevisiae deletion strains, locus YHR079C, strain IRE1, hits give low values 0.78 | S. cerevisiae deletion strains, locus YHR082C, strain KSP1, hits give low values 0.906 | S. cerevisiae deletion strains, locus YHR205W, strain SCH9, hits give low values 0.81 | S. cerevisiae deletion strains, locus YIL147C, strain SLN1, hits give low values 0.94 | S. cerevisiae deletion strains, locus YJL095W, strain BCK1, hits give low values 0.774 | S. cerevisiae deletion strains, locus YJL128C, strain PBS2, hits give low values 0.839 | S. cerevisiae deletion strains, locus YJL157C, strain FAR1, hits give low values 0.883 | S. cerevisiae deletion strains, locus YJR016C, strain ILV3, hits give low values 0.939 | S. cerevisiae deletion strains, locus YJR066W, strain TOR1 (second series), hits give low values 0.892 | S. cerevisiae deletion strains, locus YJR066W, strain TOR1, hits give low values 0.898 | S. cerevisiae deletion strains, locus YKL048C, strain ELM1, hits give low values 0.913 | S. cerevisiae deletion strains, locus YKL067W, strain YNK1, hits give low values 0.891 | S. cerevisiae deletion strains, locus YKL101W, strain HSL1, hits give low values 0.875 | S. cerevisiae deletion strains, locus YKL193C, strain SDS22, hits give low values 0.935 | S. cerevisiae deletion strains, locus YKL203C, strain TOR2, hits give low values 0.948 | S. cerevisiae deletion strains, locus YLR133W, strain CKI1, hits give low values 0.911 | S. cerevisiae deletion strains, locus YLR403W, strain SFP1, hits give low values 0.865 | S. cerevisiae deletion strains, locus YML070W, strain DAK1, hits give low values 0.854 | S. cerevisiae deletion strains, locus YMR001C, strain CDC5, hits give low values 0.938 | S. cerevisiae deletion strains, locus YMR205C, strain PFK2 (second series), hits give low values 0.875 | S. cerevisiae deletion strains, locus YMR277W, strain FCP1, hits give low values 0.932 | S. cerevisiae deletion strains, locus YNL006W, strain LST8, hits give low values 0.916 | S. cerevisiae deletion strains, locus YNL020C, strain ARK1, hits give low values 0.893 | S. cerevisiae deletion strains, locus YNL161W, strain CBK1, hits give low values 0.93 | S. cerevisiae deletion strains, locus YNL183C, strain NPR1, hits give low values 0.934 | S. cerevisiae deletion strains, locus YNL207W, strain RIO2, hits give low values 0.937 | S. cerevisiae deletion strains, locus YNL222W, strain SSU72, hits give low values 0.927 | S. cerevisiae deletion strains, locus YNL307C, strain MCK1 (second series), hits give low values 0.91 | S. cerevisiae deletion strains, locus YOL078W, strain AVO1, hits give low values 0.926 | S. cerevisiae deletion strains, locus YOL136C, strain PFK27, hits give low values 0.864 | S. cerevisiae deletion strains, locus YOR061W, strain CKA2, hits give low values 0.884 | S. cerevisiae deletion strains, locus YOR119C, strain RIO1, hits give low values 0.949 | S. cerevisiae deletion strains, locus YOR231W, strain MKK1, hits give low values 0.87 | S. cerevisiae deletion strains, locus YOR329C, strain SCD5, hits give low values 0.933 | S. cerevisiae deletion strains, locus YPL031C, strain PHO85, hits give low values 0.88 | S. cerevisiae deletion strains, locus YPL153C, strain RAD53, hits give low values 0.895 | S. cerevisiae deletion strains, locus YPL204W, strain HRR25, hits give low values 0.869 | S. cerevisiae deletion strains, locus YPL209C, strain IPL1, hits give low values 0.943 | S. cerevisiae deletion strains, locus YPR025C, strain CCL1, hits give low values 0.93 | S. cerevisiae deletion strains, locus YPR106W, strain ISR1, hits give low values 0.918 | S. cerevisiae deletion strains, locus YPR111W, strain DBF20, hits give low values 0.909 | S. cerevisiae deletion strains, strain NNK1, hits give low values 0.891 | S. cerevisiae deletion strains, strain TSCII, hits give low values 0.93
active: [2] 0.733 | S. cerevisiae deletion strains, locus YLR113W, strain HOG1, hits give low values 0.657 | S. cerevisiae deletion strains, locus YPL256C, strain CLN2, hits give low values 0.763

O=[N+]([O-])c1ccc(NCCCCCO)nc1
inactive: [3] 0.988 | [4] 0.98 | [5] 0.977 | [1] 0.966 | S. cerevisiae deletion strains, locus YDL134C, strain PPH21, hits give low values 0.998 | [6] 0.975 | [7] 1.03 | [8] 0.987 | [2] 0.974 | [9] 1.05 | S. cerevisiae deletion strains, locus YJL187C, strain SWE1, hits give low values 1 | [10] 0.981 | [11] 1.02 | S. cerevisiae deletion strains, locus YKL190W, strain CNB1, hits give low values 1.01 | [12] 0.936 | [13] 0.993 | [14] 0.993 | [15] 1.01 | [16] 1.04 | [17] 1.01 | [18] 0.999 | S. cerevisiae deletion strains, locus YMR307W, strain GAS1, hits give low values 1.07 | [19] 0.986 | [20] 0.967 | [21] 0.992 | [22] 0.99 | S. cerevisiae deletion strains, locus YOL006C, strain TOP1, hits give low values 0.955 | [23] 1.04 | [24] 0.974 | [25] 0.958 | [26] 0.996

Cc1cc(S(=O)(=O)NC(Cc2ccc([N+](=O)[O-])cc2)C(=O)O)c(Cl)cc1Cl (stereo not given)
inactive: [3] 1.01 | [4] 0.996 | [5] 1 | [1] 0.997 | [6] 0.927 | [7] 1.01 | [8] 1 | S. cerevisiae deletion strains, locus YGR229C, strain SMI1, hits give low values 1.01 | [2] 1.07 | [9] 1 | [10] 0.998 | [11] 1 | [12] 1.01 | [13] 1 | [14] 1.02 | [15] 1 | [16] 1.02 | [17] 0.995 | [18] 1 | S. cerevisiae deletion strains, locus YNL128W, strain TEP1, hits give low values 1 | [19] 0.995 | [20] 1.01 | [21] 1 | [22] 1.01 | [23] 1.04 | [24] 1.02 | [25] 0.988 | [26] 1.01
